GALC G270D up = enhancers of human galactocerebrosidase G270D mutant activity in cells | P54803 | 145M-Twi-hGALC-G270D cells (Twitcher mouse brain line with human GALC G270D), HMU-beta-Gal fluorescence, 48 h | Potency, µM (titrated, usually from 57.5 µM), hits mostly activators | 0.1% of 45,000 active; further: potency means the concentration at half of the fitted maximal effect; 0% is about no effect; nearly all actives have a fitted effect of over 65% in size
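Live 145M-Twi cells (Twitcher mouse brain-derived, GALC-null) stably expressing human GALC-G270D, with a wild-type GALC line, were compound-treated. Residual GALC activity was then read as fluorescence from 0.1 mM final HMU-β-gal at pH 5.2; higher signal means activation.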
HTT prom inh = HTT promoter inhibition | Potency, µM (doses to about 57.5 µM), without a hit: at the top dose activity change, negative = inhibition, most hits filed as inhibitors | HEK293 HTT promoter firefly luciferase reporter, 24 h | 0.93% of 48,000 active; further: potency means the concentration at half of the fitted maximal effect; nearly all actives have a fitted effect of over 50% in size
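Firefly luciferase readout (Dual-Glo, 10 min RT) after 24 h, 37 °C compound exposure (final up to 57.5 uM) of HEK293 reporter cells cultured 24 h beforehand; PTC124 at 50 uM final as control inhibitor; activity scaled vehicle 0%, zero RLU -100%.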
B2AR arrestin ag = ADRB2 beta-arrestin recruitment | P07550 | HTLA Tango cells, beta-arrestin recruitment, luciferase luminescence, 18 h | Potency, µM (doses to about 46.1 µM), actives largely listed as activators | 44,000 tested, under 10 active;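 further: potency means the concentration at half of the fitted maximal effect; 0% = DMSO and full agonism = EC100 isoproterenol or metaproterenol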
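First, Tango cells carrying beta2-AR and beta-arrestin fusions received compound up to 46 microM. After 18 hr at 37 degrees C, luciferase substrate was added for 15 minutes, then luminescence gave %Activity for curve fitting.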
HTT-AS act = activates huntingtin-antisense promoter activity | AID 1508624 | Potency, µM (titrated, usually from 57.5 µM), without a hit: top-dose activity change, positive = activation, actives largely listed as activators | 0.24% of 48,000 active | HEK293 HTT-AS promoter firefly luciferase reporter, 24 h; response scale: percent change from vehicle, -100% = no light; further: potency means the concentration at half of the fitted maximal effect; nearly all actives have a fitted effect of over 55% in size
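HEK293 cells carrying firefly luciferase reporters were seeded at 2,500 per well in Opti-MEM and cultured for 24 h. They were then treated with compounds at up to 57.5 uM final for 24 h at 37 degrees C before Dual-Glo luminescence readout.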
FH mod = Identification of activators of human fumarate hydratase by quantitative high-throughput screening | Fumarate hydratase, mitochondrial (Homo sapiens), P07954 | Potency, µM (doses to about 79.9 µM), inactives show at the top dose activity change, negative = inhibition, actives largely listed as inhibitors | AID 1347055, 2019 | FH coupled MDH/diaphorase resazurin fluorescence, 15 min | 0.22% of 54,000 active; further: potency means the concentration at half of the fitted maximal effect; on the % scale 0 is the no-effect control and ±100 the full control effect; the screen sought activators but most active calls are inhibition curves; nearly all actives have a fitted effect of over 45% in size
Target sequence (P07954 whole entry, looked up): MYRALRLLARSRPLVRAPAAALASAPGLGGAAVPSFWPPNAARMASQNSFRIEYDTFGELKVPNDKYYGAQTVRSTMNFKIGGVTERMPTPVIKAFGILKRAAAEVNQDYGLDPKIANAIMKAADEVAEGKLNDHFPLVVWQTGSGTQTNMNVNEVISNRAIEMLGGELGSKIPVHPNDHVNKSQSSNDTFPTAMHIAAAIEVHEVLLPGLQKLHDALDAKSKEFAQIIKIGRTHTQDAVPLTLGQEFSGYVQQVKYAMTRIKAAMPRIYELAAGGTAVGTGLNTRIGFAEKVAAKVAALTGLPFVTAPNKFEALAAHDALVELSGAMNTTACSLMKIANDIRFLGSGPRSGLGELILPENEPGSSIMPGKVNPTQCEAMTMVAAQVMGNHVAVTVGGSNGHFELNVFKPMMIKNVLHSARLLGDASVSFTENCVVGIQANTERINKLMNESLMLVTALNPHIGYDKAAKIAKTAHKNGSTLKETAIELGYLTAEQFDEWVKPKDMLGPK
DRV1 agonist = GPR32 (DRV1) agonism, beta-arrestin recruitment | O75388 | AID 1346428 | 2.5% of 48,000 active | activation, % at 76.9 µM | CHO-K1 GPR32 beta-arrestin PathHunter luminescence, 90 min; zero percent set by DMSO-only wells;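 active means activation of at least 60% and not above a set upper limit, about 1 call in 100 departs from these limits; inconclusive means activation of 40% to 60%, or above that upper limit; inactive means activation under 40%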; further: 0% is about no effect
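Step 1: seed CHO-K1 GPR32 beta-arrestin cells, 2,500/well, overnight at 37 °C. Step 2: add compounds, 90 min at 37 °C. Step 3: detection reagent, 1 h ambient, then luminescence.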
* marks the source's active call; other numbers are inactive results; [ ] = another dose, or the depositor's remark. Shown are actives, neighbours in structure and some others; about 3.7% of the full set was active somewhere. Unless noted, the call rests on the fitted dose curve; in most records, active means well fitted curve in the direction sought with a large enough effect; inconclusive means small, poorly fitted or top-dose-only effect, or another doubt; inactive means no such curve, though single readings can be large; an effect the other way counts as inactive or inconclusive.

For COc1ccc2c(c1)CCc1c(C(=O)Nc3c(C)nn(Cc4ccc(Cl)cc4)c3C)noc1-2 the results were GALC G270D up inactive, HTT prom inh inconclusive, B2AR arrestin ag inactive, HTT-AS act -32%, FH mod -25% and DRV1 agonist 6.
`CCOc1ccc(CNS(=O)(=O)c2ccc(-c3coc(C)n3)cc2)cc1OC` gave GALC G270D up inactive, HTT prom inh 25µM*, B2AR arrestin ag inactive, HTT-AS act -37%, FH mod -6% and DRV1 agonist 39.
For CCN(CC)S(=O)(=O)c1ccc2c(c1)N(CC(=O)NCCCN1CCN(c3cc(Cl)ccc3C)CC1)C(=O)CO2 the results were GALC G270D up inactive, HTT prom inh -30%, B2AR arrestin ag inactive, HTT-AS act -34%, FH mod -11% and DRV1 agonist 78*.
For COC(=O)c1ccc(NC(=O)CN2C(=O)c3cccc4cccc2c34)cc1 the results were GALC G270D up inactive, HTT prom inh 4%, B2AR arrestin ag inactive, HTT-AS act 5%[11.5 µM], FH mod -32% and DRV1 agonist 5.
Screening CSc1nc(N)c2ncn([C@@H]3O[C@H](COP(=O)(O)OP(=O)(O)OP(=O)(O)O)C(O)[C@H]3O)c2n1 (stereo partly specified) returned FH mod -3%[53.3 µM].
`CCOC(=O)N1c2ccc(C(F)(F)F)cc2C(N(Cc2cc(C(F)(F)F)cc(C(F)(F)F)c2)C(=O)OC)CC1CC` (stereo unspecified) gave FH mod -6%.
For COc1ccc(Cl)cc1NC(=O)Cn1nnc(C(=O)NCc2ccc3c(c2)OCO3)c1N the results were GALC G270D up inactive, HTT prom inh inconclusive, B2AR arrestin ag inactive, HTT-AS act -39%, FH mod 0% and DRV1 agonist 112*.
Screening COc1ccc(Cn2c(C(=O)O)c(CNCc3ccc(OC)cc3OC)c3ccc(C)cc32)cc1 returned GALC G270D up inactive, HTT prom inh -30%, B2AR arrestin ag inactive, HTT-AS act -16%, FH mod -21% and DRV1 agonist 4.
For CC(=O)c1ccc(NS(=O)(=O)c2cccc(S(=O)(=O)c3ccc(Cl)cc3)c2)cc1 the results were GALC G270D up inactive, HTT prom inh inconclusive, B2AR arrestin ag inactive, HTT-AS act -33%, FH mod -13% and DRV1 agonist 61*.
For CCc1ccc(NCc2cc3cc4c(cc3n(CC(=O)Nc3cccc(OC)c3)c2=O)OCO4)cc1 the results were GALC G270D up 28µM*, HTT prom inh -21%, B2AR arrestin ag inactive, HTT-AS act -21%, FH mod -18% and DRV1 agonist -44.
O=C(O)c1ccc2nc(-c3cc4cccc(O)c4oc3=O)[nH]c2c1 was read as GALC G270D up inactive, HTT prom inh inconclusive, B2AR arrestin ag inactive, HTT-AS act -62%, FH mod 22µM* and DRV1 agonist -14.
[2H]C([2H])([2H])C(OC(=O)[C@H](C)N[P@](=O)(OC[C@H]1O[C@@H](n2ccc(=O)[nH]c2=O)[C@](C)(F)[C@@H]1O)Oc1ccccc1)C([2H])([2H])[2H] was read as FH mod 12%.
For O=C(CSc1ncc(S(=O)(=O)c2ccc(Cl)cc2)c(=O)[nH]1)Nc1cccc(C(F)(F)F)c1 the results were GALC G270D up inactive, HTT prom inh -4%, B2AR arrestin ag inactive, HTT-AS act -2%, FH mod -27% and DRV1 agonist 113*.
`COc1ccc(NC(=O)c2sc3nc4c(cc3c2N)CCCCCC4)cc1` gave GALC G270D up inactive, HTT prom inh inconclusive, B2AR arrestin ag inactive, HTT-AS act -36%, FH mod -27% and DRV1 agonist 74*.
CC1=C(C(=O)O[C@@H]2O[C@H](COC3OCC(O)C(O)C3O)[C@@H](O)[C@H](O)[C@H]2O)C(C)(C)CCC1 (stereo partly specified) was read as FH mod 0%[53.3 µM].
For Cc1cc(C)cc(NC(=O)Cn2nnc(C(=O)Nc3cc(C)cc(C)c3)c2N)c1 the results were GALC G270D up inactive, HTT prom inh inconclusive, B2AR arrestin ag inactive, HTT-AS act -18%, FH mod -17% and DRV1 agonist 84*.
`CCOC(=O)N1CCN(C(=O)Cn2sc3nc(C)cc(C)c3c2=O)CC1` gave FH mod 4%.
Screening Cc1ccc(CNC(=O)Cc2ccc(NC(=O)N3CCSc4ncccc43)cc2)cc1 returned GALC G270D up inactive, HTT prom inh -24%, B2AR arrestin ag inactive, HTT-AS act -6%, FH mod 0% and DRV1 agonist 8.
COc1ccc(Cl)cc1N(C)C(=O)C(=O)Nc1ccc2nc3n(c(=O)c2c1)CCCCC3 was read as GALC G270D up inactive, HTT prom inh -11%, B2AR arrestin ag inactive, HTT-AS act -11%, FH mod -8% and DRV1 agonist 80*.
`O=C(NCCc1nc2ccccc2n1Cc1ccc(Cl)cc1Cl)c1ccco1` gave GALC G270D up inactive, HTT prom inh inconclusive, B2AR arrestin ag inactive, HTT-AS act -41%, FH mod inconclusive and DRV1 agonist -26.
For Cc1ccc2ccc3cc(C(=O)Nc4ccc(C)c(F)c4)nc3c2[nH]1 the results were GALC G270D up inactive, HTT prom inh -17%, B2AR arrestin ag inactive, HTT-AS act -9%, FH mod -3% and DRV1 agonist 60*.
`COc1ccccc1CCNC(=O)C(=O)NCC(c1ccco1)S(=O)(=O)c1ccc(C)cc1` (stereo unspecified) gave GALC G270D up 7.9µM*, HTT prom inh inconclusive, B2AR arrestin ag inactive, HTT-AS act -24%, FH mod -25% and DRV1 agonist -20.
`COc1ccccc1NC(=O)c1ccc2c(Cl)c3c(nc2c1)CCCC3` gave GALC G270D up inactive, HTT prom inh 3%, B2AR arrestin ag inactive, HTT-AS act 5%, FH mod -18% and DRV1 agonist 24.
CC(C)C(N)C(=O)OCC(CO)OCn1cnc2c(=O)[nH]c(N)nc21 (stereo unspecified) was read as FH mod 15%.
Screening CCC/C=C/C=C/C1CC(O)C(O)C(=O)C1CO (stereo unspecified) returned FH mod 1%.
Cc1cccc(-c2noc(-c3ccc(N4CCN(C)CC4)c([N+](=O)[O-])c3)n2)c1 was read as GALC G270D up inactive, HTT prom inh 1.4µM*, B2AR arrestin ag inactive, HTT-AS act -73%, FH mod -34% and DRV1 agonist 0.
